The values that follow come from PubChem BioAssay (NCI).

The panel holds about 83,000 compounds, 20% with a hit somewhere; the sample as a whole holds those more often.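 Values shown are percent growth following 48 h exposure of cells in 96-well plates to a single concentration of compound; below 10 was considered active.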 Unmarked numbers belong to inactive results. Active and inactive are the calls of the source.

Some test systems named below: NCI-H23 lung; NCI-H226 lung; NCI-H322M lung; HOP-62 NSCLC; NCI-H460 lung; HOP-92 NSCLC; A549/ATCC NSCLC; 786-0 renal; COLO 205 colon; DU-145 prostate; K-562 leukemia; MALME-3M melanoma; MDA-MB-231 breast; RXF 393 renal; SF-268 CNS; SF-295 CNS; SF-539 CNS; UACC-257 melanoma; M14 melanoma.
What all share (test): NCI-60 one-dose screen, 48 h (100 = growth as untreated, 0 = no growth, -100 = all killed)
Settings in all cases: 10 µM unless noted

In the case of `CC[C@@H](c1ccc(O)c(O)c1)[C@@H](CC)c1ccc(O)c(O)c1`, the growth is 96.6% in the assay on NCI-H23 lung; 105% with NCI-H226 lung; 97% with NCI-H322M lung; 106% with HOP-62 NSCLC; 111% in the assay with NCI-H460 lung; 69.6% with HOP-92 NSCLC. Besides, the growth is 107% in the assay on A549/ATCC NSCLC; 100% in the assay with 786-0 renal; 9.38% (active) in the assay on COLO 205 colon; 110% in the assay with DU-145 prostate; 31.8% with K-562 leukemia; 39.2% in the assay on MALME-3M melanoma. For the same compound, the growth was 89.7% in the assay with MDA-MB-231 breast; 71.5% with RXF 393 renal; 98% with SF-268 CNS; 130% with SF-295 CNS; 102% in the assay with SF-539 CNS; 101% with UACC-257 melanoma. In addition, the growth in the assay with M14 melanoma was 62.4%.

Turning to `Cc1[nH]ccc2cc3nc4ccccc4c3cc12`, the growth in the assay with NCI-H23 lung is 39.4%; with NCI-H226 lung, 27.2%; with NCI-H322M lung, 19.2%; with HOP-62 NSCLC, 34.4%; in the assay with NCI-H460 lung, 8.56% (active); in the assay on HOP-92 NSCLC, 31.9%. Also, the growth was 14.6% with A549/ATCC NSCLC; 44.7% in the assay on 786-0 renal; -5.37% (active) in the assay with COLO 205 colon; 34.4% in the assay on DU-145 prostate; 12.1% in the assay with K-562 leukemia; 29.8% in the assay with MALME-3M melanoma. Further, the growth in the assay with MDA-MB-231 breast is 26.3%; with RXF 393 renal, 17.5%; in the assay on SF-268 CNS, 40%; in the assay on SF-295 CNS it was 20.1%; in the assay on SF-539 CNS, 34%; in the assay with UACC-257 melanoma, 39.9%. Besides, the growth in the assay with M14 melanoma is 38%.

In the case of `OCc1n(Cc2ccc3ccccc3c2)cc[n+]1Cc1ccc2ccccc2c1`, the growth in the assay on NCI-H23 lung was 67.7%; in the assay with NCI-H226 lung, 61.6%; with NCI-H322M lung, 78.9%; with HOP-62 NSCLC, 75%; with NCI-H460 lung, 53.1%; in the assay with HOP-92 NSCLC, -2.81% (active). The growth is 68.6% in the assay with A549/ATCC NSCLC; 80.1% with 786-0 renal; 23.1% in the assay on COLO 205 colon; 84.7% in the assay on DU-145 prostate; 22.7% with K-562 leukemia; 38.1% in the assay on MALME-3M melanoma. Further, the growth in the assay with MDA-MB-231 breast was 51.4%; in the assay with RXF 393 renal, 57.3%; in the assay with SF-268 CNS it was 60.7%; in the assay with SF-295 CNS it was 79.2%; in the assay on SF-539 CNS, 68.3%; in the assay on UACC-257 melanoma, 18.3%. Also, the growth in the assay on M14 melanoma is 41.7%.

Consider `O=C(Nc1ccccc1S)c1ccccc1`, for which the growth in the assay on NCI-H23 lung was 93.3%; with NCI-H226 lung, 103%; in the assay with NCI-H322M lung it was 103%; with HOP-62 NSCLC it was 120%; with NCI-H460 lung it was 98.7%; with HOP-92 NSCLC, 109%. The growth with A549/ATCC NSCLC is 93.8%; with 786-0 renal, 109%; with COLO 205 colon, 119%; with DU-145 prostate it was 111%; in the assay with K-562 leukemia it was 86.2%; in the assay with MALME-3M melanoma it was 116%. Further, the growth is 102% in the assay on MDA-MB-231 breast; 125% in the assay with RXF 393 renal; 103% in the assay with SF-268 CNS; 100% in the assay on SF-295 CNS; 104% in the assay with SF-539 CNS; 92.8% in the assay with UACC-257 melanoma. Further, the growth in the assay on M14 melanoma was 101%.

In the case of `COc1ccc(-c2cc(-c3cccnc3)nc3sc(C(=O)Nc4ccccc4)c(N)c23)cc1OC`, the growth with NCI-H23 lung was 87.8%; in the assay with NCI-H226 lung it was 77.2%; in the assay on NCI-H322M lung it was 79.3%; in the assay on HOP-62 NSCLC, 84.3%; in the assay on NCI-H460 lung, 44.3%; with HOP-92 NSCLC it was 24.9%. Besides, the growth was 74.2% in the assay on A549/ATCC NSCLC; 63.9% in the assay with 786-0 renal; 72.6% with COLO 205 colon; 54.6% with DU-145 prostate; 34.2% in the assay with K-562 leukemia; 109% in the assay with MALME-3M melanoma. The growth in the assay on MDA-MB-231 breast is 69.7%; with RXF 393 renal, 76%; in the assay with SF-268 CNS it was 69%; in the assay with SF-295 CNS, 77.2%; in the assay on SF-539 CNS, 73.3%; in the assay on UACC-257 melanoma, 107%. The growth in the assay with M14 melanoma is 66.3%.

On to `Cc1cc(C(=O)Nc2ccc3cc(CN4CCOCC4)ccc3n2)c(C)n1-c1ccccc1`, for which the growth in the assay with NCI-H23 lung was 12.7%; in the assay with NCI-H226 lung, 21.9%; in the assay with NCI-H322M lung, 94.2%; in the assay on HOP-62 NSCLC, 36%; in the assay on NCI-H460 lung it was 59.3%; with HOP-92 NSCLC, 51.7%. For the same compound, the growth in the assay with A549/ATCC NSCLC was 28%; in the assay on 786-0 renal, 56.7%; in the assay with COLO 205 colon it was 40.5%; with DU-145 prostate it was 70.2%; in the assay on K-562 leukemia it was 27%; in the assay on MALME-3M melanoma it was 11.4%. For the same compound, the growth is 70.9% with MDA-MB-231 breast; 96.3% in the assay with RXF 393 renal; 77% in the assay with SF-268 CNS; 11.7% with SF-295 CNS; 59.1% in the assay with SF-539 CNS; -12.7% (active) with UACC-257 melanoma. Moreover, the growth in the assay with M14 melanoma was 13.5%.

In the case of `NC(=N\N=C/Cc1ccccc1)/C(N)=N\N=C\Cc1ccccc1`, the growth in the assay with NCI-H23 lung was 104%; in the assay with NCI-H226 lung, 104%; in the assay on NCI-H322M lung it was 117%; in the assay with HOP-62 NSCLC, 113%; in the assay on NCI-H460 lung it was 112%; in the assay with HOP-92 NSCLC, 109%. In addition, the growth in the assay with A549/ATCC NSCLC was 101%; in the assay on 786-0 renal it was 112%; with COLO 205 colon it was 117%; in the assay with DU-145 prostate, 101%; in the assay with K-562 leukemia, 103%; in the assay with MALME-3M melanoma it was 144%. For the same compound, the growth is 97.7% with MDA-MB-231 breast; 121% in the assay on RXF 393 renal; 94% in the assay on SF-268 CNS; 108% in the assay with SF-295 CNS; 93% with SF-539 CNS; 101% in the assay with UACC-257 melanoma. Besides, the growth in the assay on M14 melanoma was 105%.

As for `COc1cnc2c(c1)C(=O)c1c-2n(CCCN2CCCC2)c(=O)c2cc(F)ccc12`, the growth is -19.5% (active) in the assay with NCI-H23 lung; -81.2% (active) with NCI-H226 lung; 4.72% (active) with NCI-H322M lung; -16.4% (active) with HOP-62 NSCLC; -47.9% (active) with NCI-H460 lung; -5.39% (active) in the assay on HOP-92 NSCLC. The growth in the assay on A549/ATCC NSCLC is -80.4% (active); in the assay on 786-0 renal, -88.5% (active); in the assay on COLO 205 colon, -6.43% (active); with DU-145 prostate it was -1.81% (active); in the assay with K-562 leukemia, -45.1% (active); in the assay with MALME-3M melanoma, -71.9% (active). The growth with MDA-MB-231 breast was 23%; with RXF 393 renal, -81% (active); with SF-268 CNS it was 12.1%; with SF-295 CNS, -20.4% (active); in the assay with SF-539 CNS, -39.3% (active); in the assay on UACC-257 melanoma, -12.2% (active). Further, the growth in the assay with M14 melanoma was 2.05% (active).
